HT1080 IDH1KD tx: kills HT-1080 cells with IDH1 knockdown | Potency, µM (titrated, usually from 46.1 µM), without a hit: at the highest dose activity, negative = toxicity, usual class: cytotoxic | 360,000 tested, 2% active | HT-1080 IDH1 knockdown viability, ATP luminescence, 48 h | AID 686971;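 further: potency means the concentration at half of the fitted maximal effect; 0% = DMSO wells and -100% = cell-free medium wells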
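Luminescent ATP read-out (CellTiter-Glo, 10 min at room temperature) after 48 h compound exposure at 37 °C gave viability of IDH1-knockdown HT-1080 cells. Activity was normalised to DMSO and cell-free wells, then fitted as concentration-response curves.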
DT40 TDP1 CPT: DT40-hTDP1 cell growth loss with CPT. 420,000 tested, 12% active. chicken DT40 Tdp1-/-;hTDP1 cells + 20 nM CPT, ATP luminescence, 48 h. Potency, µM (series often up to 46.2 µM), for inactives: at the highest dose activity change, negative = growth inhibition, usual class: inhibitors; further: potency means the concentration at half of the fitted maximal effect; nearly all actives have a fitted effect of over 55% in size
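Cell growth measured by CellTiter-Glo luminescence after a minimum 48 h, 37 C compound exposure with 20 nM CPT in Tdp1-knockout DT40 cells stably expressing hTDP1, seeded 400/well; qHTS titration format.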
DT40 TDP1 no CPT: qHTS for Inhibitors of human tyrosyl-DNA phosphodiesterase 1 (TDP1): qHTS in cells in absence of CPT; AID 686978, 2013; DT40 Tdp1-/- hTDP1 cells, no CPT, ATP luminescence, 48 h; 420,000 tested, 15% active; Potency, µM (top dose mostly 46.2 µM), inactives show at the highest dose activity change, negative = growth inhibition, usual class: inhibitors; further: potency means the concentration at half of the fitted maximal effect; nearly all actives have a fitted effect of over 55% in size
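Seeded 400 DT40-hTDP1 cells/well (vehicle DMSO, no 20 nM CPT); pinned compounds; ≥48 hr at 37 °C; CellTiter-Glo luminescence as viability measure.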
IL1B secr inh: blocks inflammasome-driven IL-1 beta release. AID 743279. activity change, % at 57.5 µM. THP-1 LPS/ATP IL-1B secretion, AlphaLISA, 16 h; hits give low values. 360,000 tested, 4.7% active; in the data active means activity change below about -50%; inconclusive means mostly about -30% to -49%
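THP-1 cells pretreated 1 hr with compounds (up to 57.5 uM final), then stimulated with LPS (250 ng/mL final) plus ATP (1.25 mM final); secreted IL-1B measured by AlphaLISA after 16 hr, decreased signal indicating inhibition.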
HT1080-NT tox: kills 2HG-producing HT-1080-NT fibrosarcoma cells. HT-1080-NT fibrosarcoma viability, CellTiter-Glo ATP luminescence, 48 h. Potency, µM (series often up to 46.1 µM), inactives show top-dose activity, negative = less viability, usual class: cytotoxic. 360,000 tested, 1.6% active;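 further: NT is the 2HG producing partner of a matched IDH1 knockdown line; potency means the concentration at half of the fitted maximal effect; 0% = DMSO-treated cells and -100% = media-only wells without cells; nearly all actives have a fitted effect of over 55% in size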
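750 cells/well, RPMI + 5% FBS; 2 h settle, compound pin-transfer, 48 h at 37 degrees C. CellTiter-Glo 10 min RT, luminescence. Normalized to DMSO and media-only wells.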
12-LOX inh: ALOX12 (human) lipoxygenase inhibition; purified 12hLO, xylenol orange hydroperoxide absorbance; 580,000 tested, 1.1% active; Potency, µM (titrated, usually from 108 µM), for the others: at the highest dose activity change, negative = inhibition, hits mostly inhibitors; P18054; further: potency means the concentration at half of the fitted maximal effect
Target sequence (P18054 whole entry, looked up): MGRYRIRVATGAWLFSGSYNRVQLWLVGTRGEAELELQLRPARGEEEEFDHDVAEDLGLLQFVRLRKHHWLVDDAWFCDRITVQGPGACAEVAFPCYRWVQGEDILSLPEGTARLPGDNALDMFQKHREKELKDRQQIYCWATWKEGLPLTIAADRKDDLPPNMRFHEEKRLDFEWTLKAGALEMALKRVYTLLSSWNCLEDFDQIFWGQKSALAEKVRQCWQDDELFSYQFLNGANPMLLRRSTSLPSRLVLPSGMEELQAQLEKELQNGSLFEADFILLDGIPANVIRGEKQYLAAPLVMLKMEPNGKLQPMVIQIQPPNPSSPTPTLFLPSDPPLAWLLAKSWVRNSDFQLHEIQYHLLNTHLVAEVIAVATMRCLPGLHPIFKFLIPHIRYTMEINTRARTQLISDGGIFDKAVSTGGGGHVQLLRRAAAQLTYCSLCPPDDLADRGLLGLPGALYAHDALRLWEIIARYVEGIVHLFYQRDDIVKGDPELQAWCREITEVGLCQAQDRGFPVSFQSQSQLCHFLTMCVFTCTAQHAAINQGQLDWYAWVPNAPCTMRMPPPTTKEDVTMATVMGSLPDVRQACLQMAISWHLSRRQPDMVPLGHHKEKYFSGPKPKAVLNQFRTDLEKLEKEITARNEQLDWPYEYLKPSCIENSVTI
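Purified human 12hLO at 150 nM in 25 mM Hepes, 0.01% Triton X-100, pH 7.0, preincubated 15 min at room temperature with compound. Reaction started with 40 uM arachidonic acid, 30 min at room temperature. Hydroperoxide measured by Fe-xylenol orange, 573/405 nm absorbance ratio.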
Active calls of the source: *; ? = inconclusive; / = no result given; [ ] = another dose, or the depositor's remark. Shown is part of a subset that was picked to be rich in hits. Unless noted, the call rests on the fitted dose curve; in most records, active means well fitted curve in the direction sought with a large enough effect; inconclusive means small, poorly fitted or top-dose-only effect, or another doubt; inactive means no such curve, though single readings can be large; an effect the other way counts as inactive or inconclusive. Unless noted, on the % scale 0 is the no-effect control and ±100 the full control effect.

SMILES	HT1080 IDH1KD tx	DT40 TDP1 CPT	DT40 TDP1 no CPT	IL1B secr inh	HT1080-NT tox	12-LOX inh
CO[C@H]1[C@H](NC(=O)c2sccc2Cl)c2ccccc2C12CCNCC2	/	/	/	/	/	32%
CCOc1ccc(N(CC(=O)Nc2cccc(Cl)c2)S(=O)(=O)c2c(C)noc2C)cc1	?	13µM*	12µM*	-17	?	-5%
CC(C)C[C@H]1CNC(=O)C(=O)N1CC1CCN(CCC(C)c2ccccc2)CC1 (stereo partly drawn)	14%	-3%	-1%	-15	4%	?
COc1cc2nc(N3CCOCC3)nc(NC(C)C)c2cc1OC	15%	?	?	/	-2%	/
CC(C)/C=C1\CC/C(=C\c2cccnc2)C1=O	10%	?	21µM*	-10	8%	0%
Cc1cccc(CNC(=O)C2CCN(c3nnc(-n4c(C)ccc4C)s3)CC2)c1	/	?	16µM*	/	/	-4%
Cc1ccc(-c2ccc(CN3C(C(C)C)C(=O)N(Cc4cn(Cc5ccco5)nn4)CCS3(=O)=O)cc2)cc1 (stereo not drawn)	?	18µM*	18µM*	-10	?	45µM*
Fc1ccc(-c2noc3ncnc(NCCc4ccc(Cl)cc4)c23)cc1	/	15µM*	10µM*	/	/	-4%
CCN(C(=O)c1cn(CC)c(=O)c2cc(OC)c(OC)cc12)c1ccccc1F	/	-28%	21µM*	/	/	-8%
CCCn1nc(C(=O)N2CCN(c3ccc(C(C)=O)cc3)CC2)c2ccccc2c1=O	/	/	/	/	/	-29%
N#C/C(=C\c1ccc([N+](=O)[O-])o1)C(=O)NC1CCCCC1	/	/	/	/	/	16µM*
COc1ccc(C(=O)N2CCCC(c3noc(COc4ccccc4)n3)C2)cc1OC (stereo not drawn)	/	/	/	/	/	35%
O=C(CCCOc1ccc(Cl)cc1Cl)NCCCO	4%	4%	7%	-20	-1%	-29%
O=C(c1cc(COc2ccc(F)cc2F)on1)N1CCCC(c2ccccc2)C1 (stereo not drawn)	?	-18%	?	?	-15%	-4%
C[C@H]1[C@@H](NC(=O)Nc2cccc(C#N)c2)CC[C@@]23CCCN2C(=O)CCC[C@@H]13	/	/	/	/	/	1%
CC(C(=O)NCc1ccccc1Cl)n1ccc2cc(S(=O)(=O)N3CCCCC3)ccc21 (stereo not drawn)	/	16µM*	16µM*	/	/	-11%
CC1(C)CC(=O)C(C=Nc2ccc(N)cc2)=C(O)C1	-4%	-15%	-2%	-25	0%	0%
COc1cc(C=C2CN(C)C(=O)C2=O)ccc1O	7%	15%	-4%	-16	1%	?
CCCCNC(=O)c1ccc2c(c1)n(Cc1ccc(F)cc1)c(=O)c1ccnn12	/	/	/	/	/	10%
CC(=O)c1ccc(N2CCN(C(=O)C3CCCN(S(=O)(=O)c4ccc(Br)s4)C3)CC2)cc1 (stereo not drawn)	/	15µM*	9.2µM*	/	/	-14%
CC(=O)N1CCCc2cc(S(=O)(=O)N3CCC(C(=O)N4CCC5(CC4)OCCO5)CC3)ccc21	/	/	/	/	/	3%
CCC1CCCCN1CCCNC(=O)c1ccc2c(c1)N(Cc1cccc(C)c1)C(=O)c1ccccc1S2(=O)=O (stereo not drawn)	/	16µM*	?	/	/	-24%
COc1ccc(/C=N/NC(=O)c2ccc(NC(=O)c3ccccc3Br)cc2)cc1	-21%	?	?	-56*	-13%	?
Nc1nc(SCc2ccccc2[N+](=O)[O-])c2ncn(Cc3ccccc3)c2n1	?	?	?	-21	?	-5%
COC(=O)c1c(C)[nH]c(C)c1C(=O)c1ccccc1Cc1ccccc1	-12%	40µM*	7.3µM*	8	-4%	-4%
SMILES	HT1080 IDH1KD tx	DT40 TDP1 CPT	DT40 TDP1 no CPT	IL1B secr inh	HT1080-NT tox	12-LOX inh
CCCOc1ccc(C(=O)Nc2ccc(S(=O)(=O)N3CCN(C)CC3)cc2)cc1	-21%	?	?	-1	-11%	17%
CCn1nnnc1SCC(=O)N(Cc1cccs1)c1ccc2c(c1)OCCO2	/	/	/	/	/	-9%
CC(=O)c1nn(-c2ccccc2)cc1C(=O)c1ccc(C)cc1	-1%	?	23µM*	0	-2%	0%
O=C(Nc1cccc2ncccc12)c1cccnc1	2%	-11%	-22%	28	0%	137%
CCCS(=O)(=O)N1CCC(N2CCCC(C(=O)N3CCOCC3)C2)CC1 (stereo not drawn)	/	/	/	/	/	52%
CCOC(=O)C1=CC[C@@H](c2ccccc2)N(S(=O)(=O)c2ccc(C)cc2)[C@@H]1C#N	?	?	?	?	-13%	?
CC(C)(C)C(=O)NCCCC(=O)NCC(C)(C)c1ccccc1	/	/	/	/	/	-34%
O=C(c1cc(COc2ccc(F)cc2Cl)on1)N1CCCC(c2ccccc2)C1 (stereo not drawn)	?	?	?	-64*	-25%	12%
O=C(c1coc(=O)c(Br)c1)N1CCOCC1	5%	5.2µM*	5.2µM*	-7	6%	470%
COC(=O)C1=CN(c2ccc(F)cc2)C=C(C(=O)OC)C1c1cccc(Br)c1	-1%	23µM*	?	?	14%	-10%
Cc1oc(-c2ccc(Cl)cc2)nc1CS(=O)CC(=O)N1CCN(c2cccc(C(F)(F)F)c2)CC1 (stereo not drawn)	/	15µM*	21µM*	/	/	-30%
N#Cc1cccc(NC(=O)c2nc(-c3ccccc3)n(-c3ccccc3)n2)c1	-1%	?	18µM*	-20	-12%	0%[57.4 µM]
CC1Cc2ccccc2N1C(=O)COC(=O)/C=C/c1ccc(F)cc1 (stereo not drawn)	2%	-15%	-28%	-5	-2%	?
O=C(O)COc1ccc(-c2nccc3c2C(=O)N(Cc2c[nH]c4ccccc24)CC(CNC(=O)Cc2ccc(Cl)cc2)O3)cc1 (stereo not drawn)	/	/	/	/	/	5%
Cn1c(SCC(=O)NCc2ccccc2)nc2ccccc21	1%	-28%	-12%	0	0%	-23%
CC(C)Oc1nc(-c2ccccc2Cl)nc2ccccc12	?	?	15µM*	32	-16%	-6%
Cc1cccc(NC(=O)Cn2cccc2-c2nc(-c3ccc(F)cc3)no2)c1	/	/	/	/	/	14%
O=C(Nc1ccc2c(c1)OCCO2)c1oc2ccccc2c1NC(=O)C1CC1	-11%	?	?	-2	-9%	-5%
CC1CCCCC1NC(=O)NC(=O)CCl (stereo not drawn)	?	2.9µM*	5.2µM*	-96*	-18%	-13%
CCCCCNc1nc2ccccc2nc1NS(=O)(=O)c1cccc(C)c1	/	/	/	/	/	34%

High-throughput results deposited in PubChem BioAssay by National Center for Advancing Translational Sciences (NCATS).
